Experimental data taken from PubChem BioAssay AID1159580 (chemical genetic matrix, 2015).
Values joined by “and” are separate entries in the source; they are usually repeats but may differ in a detail not shown here. Equal values may be shown once. The campaign covered roughly 5,500 compounds. About 2,000 (36%) were called active. About 18% were inconclusive and are not listed. Cut-off read from the data, not from the text of the source: active = normalized growth mostly below about 0.91 (no sharp cut-off); inconclusive = no clear call, values can overlap the other calls; inactive = mostly above about 0.92. This is one part of the list.

Assay: chemical genetic growth profiling, strain panel (AID 1159580);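 note: tested at 20 µM; growth read once vehicle control cultures reached saturation at 30 °C; 1 = growth at the plate median or of vehicle wells; lower values mean less growth of the strain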
Conditions: S. cerevisiae deletion strains, growth OD

Measured: normalized growth

CC(=O)OC1CCC2(C)C(=CC=C3C2CCC2(C)C3CCC2C(C)/C=C/C(C)C(C)C)C1(C)C (configuration not stated)
inactive: locus YAL021C, strain ccr4, active compounds read low 0.994 | locus YAL026C, strain drs2, active compounds read low 1.02 | locus YAL030W, strain snc1, active compounds read low 1.02 | locus YBL061C, strain skt5, active compounds read low 1.02 | locus YBR009C, strain hhf1, active compounds read low 1.01 | locus YBR021W, strain FUR4, active compounds read low 1.02 | locus YBR023C, strain chs3, active compounds read low 1.03 | locus YBR171W, strain sec66, active compounds read low 1.04 | locus YBR229C, strain ROT2, active compounds read low 1.01 | locus YBR231C, strain swc5, active compounds read low 1.04 | locus YBR279W, strain paf1, active compounds read low 1.02 | locus YCL011C, strain gbp2, active compounds read low 1.03 | locus YCL016C, strain dcc1, active compounds read low 1.01 | locus YCL029C, strain bik1, active compounds read low 1.01 | locus YCL069W, strain vba3, active compounds read low 1.02 | locus YCR088W, strain abp1, active compounds read low 1.03 | locus YDL005C, strain med2, active compounds read low 1.04 | locus YDL035C, strain GPR1, active compounds read low 1.03 | locus YDL040C, strain nat1, active compounds read low 1.02 | locus YDL074C, strain BRE1, active compounds read low 1.06 | locus YDL101C, strain DUN1, active compounds read low 1.02 | locus YDL185W, strain tfp1, active compounds read low 0.993 | locus YDL192W, strain arf1, active compounds read low 1 | locus YDR001C, strain nth1, active compounds read low 1.03 | locus YDR069C, strain doa4, active compounds read low 1.02 | locus YDR101C, strain arx1, active compounds read low 0.974 | locus YDR137W, strain rgp1, active compounds read low 1.03 | locus YDR159W, strain sac3, active compounds read low 1.04 | locus YDR162C, strain NBP2, active compounds read low 0.995 | locus YDR195W, strain ref2 1.05 | locus YDR297W, strain sur2, active compounds read low 1.02 | locus YDR318W, strain mcm21, active compounds read low 1 | locus YDR334W, strain swr1, active compounds read low 1.03 | locus YDR335W, strain msn5, active compounds read low 1.02 | locus YDR388W, active compounds read low 1.02 | locus YDR392W, strain spt3, active compounds read low 0.992 | locus YDR502C, strain sam2, active compounds read low 0.989 | locus YEL003W, strain gim4, active compounds read low 1.03 | locus YEL037C, strain rad23, active compounds read low 1.02 | locus YEL061C, strain CIN8 (second series), active compounds read low 1.04 | locus YEL061C, strain CIN8, active compounds read low 1.01 | locus YER015W, strain faa2, active compounds read low 1.03 | locus YER016W, strain bim1, active compounds read low 1.02 | locus YER110C, active compounds read low 1.01 | locus YER111C, strain swi4, active compounds read low 1.02 | locus YER155C, strain BEM2 (second series), active compounds read low 1.05 | locus YER155C, strain BEM2, active compounds read low 0.998 | locus YER167W, strain BCK2, active compounds read low 1.04 | locus YFR010W, strain ubp6, active compounds read low 1.04 | locus YGL078C, strain dbp3, active compounds read low 0.987 | locus YGL086W, strain mad1, active compounds read low 0.994 | locus YGL167C, strain pmr1, active compounds read low 1.02 | locus YGL173C, strain kem1, active compounds read low 1.03 | locus YGL227W, strain vid30, active compounds read low 1.03 | locus YGL240W, strain doc1, active compounds read low 1 | locus YGL248W, strain PDE1, active compounds read low 1.01 | locus YGL253W, strain hxk2, active compounds read low 1.03 | locus YGR078C, strain PAC10, active compounds read low 1.04 | locus YGR135W, strain pre9, active compounds read low 0.996 | locus YGR252W, strain gcn5, active compounds read low 1.03 | locus YHR013C, strain ard1, active compounds read low 1.03 | locus YHR027C, strain rpn1, active compounds read low 1.04 | locus YHR030C, strain SLT2, active compounds read low 1.01 and 0.996 | locus YHR079C, strain IRE1 (second series), active compounds read low 0.998 | locus YHR079C, strain IRE1, active compounds read low 1.03 | locus YHR094C, strain hxt1, active compounds read low 0.991 | locus YHR129C, strain ARP1, active compounds read low 1.03 | locus YHR142W, strain chs7, active compounds read low 1.05 | locus YHR200W, strain rpn10, active compounds read low 0.986 | locus YIL066C, strain RNR3, active compounds read low 1.03 | locus YIL073C, strain SPO22, active compounds read low 1.03 | locus YIL125W, strain kgd1, active compounds read low 1 | locus YIR030C, strain dcg1, active compounds read low 1 | locus YJL092W, strain hpr5, active compounds read low 1.03 | locus YJL095W, strain BCK1 (second series), active compounds read low 1.02 | locus YJL095W, strain BCK1, active compounds read low 1.03 and 0.996 | locus YJL115W, strain asf1, active compounds read low 1.03 | locus YJL129C, strain trk1, active compounds read low 1.05 | locus YJL134W, strain LCB3, active compounds read low 1.01 | locus YJL154C, strain vps35, active compounds read low 1.03 | locus YJL164C, strain tpk1, active compounds read low 1.01 | locus YJL166W, strain qcr8, active compounds read low 1.02 | locus YJL168C, strain set2, active compounds read low 1 | locus YJL187C, strain SWE1 (second series), active compounds read low 1.03 | locus YJL187C, strain SWE1, active compounds read low 1.04 | locus YJR043C, strain POL32, active compounds read low 1.03 | locus YJR066W, strain TOR1, active compounds read low 0.936 | locus YKL009W, strain mrt4, active compounds read low 1.01 | locus YKL068W, active compounds read low 1.01 | locus YKL085W, strain MDH1 (second series), active compounds read low 1 | locus YKL085W, strain MDH1, active compounds read low 1 | locus YKL160W, strain elf1, active compounds read low 0.997 | locus YKR001C, strain vps1, active compounds read low 0.988 | locus YKR026C, strain gcn3, active compounds read low 1.03 | locus YKR091W, strain srl3, active compounds read low 1.03 | locus YLL001W, strain dnm1, active compounds read low 1.01 | locus YLL026W, active compounds read low 1.02 | locus YLL041C, strain sdh2, active compounds read low 1.02 | locus YLR027C, strain aat2, active compounds read low 1 | locus YLR039C, strain RIC1, active compounds read low 1.04 | locus YLR058C, strain SHM2, active compounds read low 1.01 | locus YLR102C, strain apc9, active compounds read low 0.988 | locus YLR113W, strain HOG1, active compounds read low 0.995 | locus YLR221C, strain rsa3, active compounds read low 1.02 | locus YLR258W, strain gsy2, active compounds read low 1 | locus YLR262C, strain YPT6 (second series), active compounds read low 1.01 | locus YLR262C, strain YPT6, active compounds read low 1.07 | locus YLR268W, strain sec22, active compounds read low 0.998 | locus YLR320W, strain mms22, active compounds read low 1.03 | locus YLR330W, strain CHS5, active compounds read low 1.02 | locus YLR342W, strain FKS1 (second series), active compounds read low 1.12 | locus YLR342W, strain FKS1, active compounds read low 1.02 | locus YLR357W, strain rsc2, active compounds read low 1.06 | locus YLR370C, strain arc18, active compounds read low 1.06 | locus YLR371W, strain rom2, active compounds read low 1.01 | locus YLR384C, strain iki3, active compounds read low 1.03 | locus YLR418C, strain cdc73, active compounds read low 1.02 | locus YML016C, strain PPZ1, active compounds read low 1 | locus YML032C, strain rad52, active compounds read low 1 | locus YML120C, strain ndi1, active compounds read low 1.02 | locus YML124C, strain tub3, active compounds read low 0.987 | locus YMR058W, strain fet3, active compounds read low 1.05 | locus YMR078C, strain ctf18, active compounds read low 0.998 | locus YMR125W, strain sto1, active compounds read low 1.03 | locus YMR129W, active compounds read low 1.03 | locus YMR205C, strain PFK2, active compounds read low 1.02 | locus YMR223W, strain ubp8, active compounds read low 1 | locus YMR231W, strain pep5, active compounds read low 1.02 | locus YMR263W, strain SAP30, active compounds read low 1.03 | locus YMR307W, strain GAS1, active compounds read low 1 | locus YNL067W, strain RPL9B, active compounds read low 1.04 | locus YNL071W, strain lat1, active compounds read low 1.03 | locus YNL183C, strain NPR1, active compounds read low 0.965 | locus YNL209W, strain ssb2, active compounds read low 1.01 | locus YNL233W, strain BNI4, active compounds read low 1.03 | locus YNL248C, strain rpa49, active compounds read low 0.965 | locus YNL250W, strain rad50, active compounds read low 0.99 | locus YNL271C, strain bni1, active compounds read low 1 | locus YNL298W, strain CLA4, active compounds read low 0.979 | locus YNL307C, strain MCK1, active compounds read low 1.02 | locus YNL322C, strain KRE1 (second series), active compounds read low 1.02 | locus YNL322C, strain KRE1, active compounds read low 1.02 | locus YNR049C, strain mso1, active compounds read low 1.02 | locus YNR052C, strain pop2, active compounds read low 1.01 | locus YOL012C, strain htz1 1.7 | locus YOL147C, strain pex11, active compounds read low 1 | locus YOR001W, strain rrp6, active compounds read low 1.04 | locus YOR061W, strain CKA2, active compounds read low 1 | locus YOR069W, strain VPS5, active compounds read low 1.01 | locus YOR070C, strain gyp1, active compounds read low 1.02 | locus YOR080W, strain dia2, active compounds read low 1.02 | locus YOR083W, strain WHI5, active compounds read low 0.998 | locus YOR106W, strain vam3, active compounds read low 1.02 | locus YOR136W, strain idh2, active compounds read low 0.987 | locus YOR144C, strain elg1, active compounds read low 0.988 | locus YOR184W, strain ser1, active compounds read low 0.983 | locus YOR231W, strain MKK1, active compounds read low 1.04 | locus YOR265W, strain rbl2, active compounds read low 1.01 | locus YOR270C, strain vph1, active compounds read low 1.03 | locus YOR290C, strain snf2, active compounds read low 0.993 | locus YOR316C, strain cot1, active compounds read low 0.989 | locus YPL051W, strain arl3, active compounds read low 1.02 | locus YPL055C, strain LGE1, active compounds read low 1.07 | locus YPL078C, strain atp4, active compounds read low 0.999 | locus YPL106C, strain sse1, active compounds read low 1.05 | locus YPL240C, strain hsp82, active compounds read low 1.03 | locus YPL256C, strain CLN2, active compounds read low 1.04 | locus YPR119W, strain clb2, active compounds read low 1 | locus YPR141C, strain kar3, active compounds read low 0.982 | locus YPR163C, strain tif3, active compounds read low 0.978 | locus YPR167C, strain met16, active compounds read low 1.01 | strain wtn01, active compounds read low 0.984
